# Hit rate of the full screen: of about 140,000 compounds, about 320 (0.23%) were called active. Only a selection was taken, and actives are over-represented in it overall. Values without a mark were called inactive. Rule as the data show it: active = z-score mostly below about -2.9 (no sharp cut-off); inactive = mostly above about -1.9.
# System: CapD gamma-glutamyltranspeptidase (Bacillus anthracis Ames Ancestor)
# Assay: inhibition of CapD gamma-glutamyltranspeptidase – biochemical, fluorescence intensity, primary screen (AID 492967)
# Conditions: purified CapD enzyme, fluorescence intensity read-out; stronger effect = lower value
row,SMILES,z-score
1,N#CCC1NCCc2ccccc21 (centres undefined),-2.33
2,COc1ccc(CSc2nc(N)nc(-c3cccs3)c2C#N)cc1,3.26
3,CCOc1cc(/C=C2\SC(=S)N(c3c(C)n(C)n(-c4ccccc4)c3=O)C2=O)ccc1O,-1.1
4,O=C(O)c1cc2c(s1)CS(=O)(=O)C2,-3.92 (active)
5,O=c1cc(CO)oc(C(Nc2cccc(C(F)(F)F)c2)c2ccccn2)c1O (centres undefined),-6.66 (active)
6,O=C(c1ccc(C(F)(F)F)cc1)N1CCC(c2nnc(-c3ccccc3)o2)CC1,-0.12
7,Cc1ccc2nc(N3CC(=O)N(CCc4ccccc4)C(=O)C3)c3nncn3c2c1,-0.125
8,COC(=O)Nc1c(C)n(C)n(-c2ccccc2)c1=O,0.115
9,O=C(NCCc1ccccc1)c1cc2c(s1)CS(=O)(=O)C2,0.17
10,O=C(OCC(=O)N1CCCCC1)c1ccc(OC(F)(F)F)cc1,0.135
11,CC(=O)Nc1ccc2c(c1)OCCOCCOCCO2,-0.015
12,COc1ccc(C(=O)N2CCN(C(=O)OCc3ccc(SC(F)(F)F)cc3)CC2)cc1F,0.325
13,CS(=O)(=O)c1nc2ccccc2[nH]1,0.005
14,Cc1ccc2cc(C)c(C)cc2c1,-0.345
15,C/C(=N\NC(=O)C1CCCCC1)c1cccs1,-0.47
16,Cc1ccc(S(=O)(=O)c2cnc(SCC(=O)N3CCCc4ccccc43)[nH]c2=O)cc1,-0.55
17,Cc1ccc(-c2n[nH]c3c2C(c2ccccc2F)N(c2ccc(F)cc2)C3=O)cc1 (centres undefined),-0.525
18,COc1cc(NC(=O)c2cc(N(C)C)nc(N(C)C)n2)cc(OC)c1,4.64
19,CCOC(=O)c1cc2cccc(NC(=O)c3cccc(C(F)(F)F)c3)c2[nH]1,-0.595
20,O=C(c1ccco1)N1CCN(Cc2cccc(C(F)(F)F)c2)CC1,0.64
21,CC12CCC(C(=O)O)(CC1=O)C2(C)C (centres undefined),-0.19
22,O=C(O)CCCN1C(=O)/C(=C2\SC(=S)N(CCCC(=O)O)C2=O)SC1=S,1.03
23,COc1ccc(C(Nc2ncnc3c2ncn3C2CC=C(CO)CC2)(c2ccccc2)c2ccccc2)cc1 (centres undefined),-0.275
24,CCc1ccc(NC(=O)Cc2csc(C)n2)cc1,-0.185

row,SMILES,z-score
1,COc1ccc(OC)c(-n2c(=S)[nH]c3cc(C(=O)Nc4ccc(OC)c(OC)c4)ccc3c2=O)c1,-1.08
2,COc1cc2c(cc1OC)C(c1ccc(Cl)cc1)NC(=O)C2 (centres undefined),-0.115
3,C=CCn1cc(C=C2C(=O)N(C)C(=S)N(C)C2=O)c2ccccc21,3.29
4,O=C(Cn1c2ccccc2c(=O)c2cc(Cl)ccc21)Nc1ccc(OCc2ccccc2)cc1,0.395
5,COc1ccc2oc(=O)c(C(=O)NC(C)(C)C)cc2c1,13.9
6,O=C(O)c1ccccc1-c1ccccc1C(=O)Nc1nccs1,0.375
7,O=C(Oc1ccc(C=Nc2cccc(Br)c2)cc1)c1ccccn1,-0.36
8,CC12CCC(C(=O)Nc3ncc(Cl)cc3Cl)(CC1=O)C2(C)C (centres undefined),-1.89 (active)
9,CC(C)C(O)(C(=O)OC[C@@H]1CC[N+]2([O-])CCC[C@@H]12)C(C)O (some centres undefined),0.78
10,C=CCNC(=S)Nc1ccn(Cc2ccccc2C)n1,-0.535
11,Cc1ccccc1C(=O)N1CCc2c([nH]c3ccccc23)C1,0.37
12,COc1ccc(C(=O)NNC(=O)C2CCN(c3ccc(C(F)(F)F)cn3)CC2)cc1,3.11
13,CC1=NN(c2ccccc2)C(=O)CC1,0.205
14,CCOC(=O)N/N=C1/c2ccccc2C2(O)NC(=O)NC12O (centres undefined),0.15
15,O=C(O)CSc1ncn(-c2ccccc2)n1,0.115
16,CC(C)(C)OC(=O)/N=C(\N)N(CCCC(NC(=O)OC(C)(C)C)C(=O)NCc1cccs1)C(=O)OC(C)(C)C (centres undefined),-0.295
17,CCO/C=C1\SC(=S)N(Cc2ccccc2)C1=O,-0.945
18,CCC(C)(C)c1cc2cc(NS(=O)(=O)c3ccccc3)ccc2[nH]1,-0.4
19,CCOc1ccc(/C=C2/SC(=S)N(CC(=O)O)C2=O)cc1,-0.21
20,Nc1ccc(C(=O)Nc2nc3ccc(NC(=O)c4ccccc4)cc3s2)cc1,13.6
21,O=C1c2ccccc2C(=O)N1CC1c2ccccc2CCN1S(=O)(=O)c1cccc2nsnc12 (centres undefined),-0.52
22,NC(=O)CCc1cn(-c2ccccc2)nc1-c1ccccc1,-0.045
23,CC(C)C(=O)N=c1scc(-c2ccccc2)n1-c1ccccc1Cl,0.04
24,Cc1cccc(NC(=O)N(C)C)c1,0.275

row,SMILES,z-score
1,CCOC(=O)c1cc2cccnc2nc1C,-0.34
2,Cc1ccc2c(c1)c1c3n2CCN(S(C)(=O)=O)C3CCC1 (centres undefined),0.19
3,Cc1ccc(C(=O)N/C(=C\c2ccccc2)C(=O)Nc2c(C)n(C)n(-c3ccccc3)c2=O)cc1,-0.355
4,CC1=C(C(=O)OCCc2ccccc2)C(c2ccccc2C(F)(F)F)NC(=O)N1C (centres undefined),-0.495
5,C=CCOC(=O)c1cc(-c2ccc(/C=C3/NC(=S)NC3=O)o2)ccc1Cl,0.96
6,Cc1cc(C)nc(N2CCN(C(=O)C(C)(C)C)CC2)n1,-0.02
7,CCOc1cc(/C=C2\SC(=S)N(C(C)C(=O)O)C2=O)ccc1O (centres undefined),-2.57
8,CCC(C)NC(=O)c1onc(C)c1Cl (centres undefined),-0.44
9,CCN1CCN(CCNC(=O)c2ccc(NC(=O)C3=CSCCO3)cc2)CC1,-0.9
10,Cc1c(Cl)cccc1N=C1NC(=O)/C(=C/c2ccco2)S1,-1
11,O=C(COc1ncn(-c2ccccc2)n1)N/N=C/c1cc(OCc2ccccc2)cc(OCc2ccccc2)c1,-1.07
12,O=C1CCc2ccccc2CN1,0.13
13,CCN1C(=O)/C(=C/c2ccccc2)SC1=S,0.005
14,Cc1ccc2c(c1)-c1onc(C(=O)NC3CCCCC3)c1CO2,3.98
15,CCOC(=O)c1cc(C#N)c(C)nc1N1CCN(C(=O)OCCN2CCN(Cc3cc4c(cc3Cl)OCO4)CC2)CC1,-0.455
16,CN(C)C=NC(=O)c1ccc(Oc2ncc(C(F)(F)F)cc2Cl)cc1,-0.275
17,CCOC(=O)C1=CN(Cc2ccc(OC)cc2)C=C(C(=O)OCC)C1c1cc(Br)c(OCC)c(OC)c1,22.1
18,Cc1c(NS(=O)(=O)c2ccc3c(c2)C(=O)c2ccccc2C3=O)c(=O)n(-c2ccccc2)n1C,-0.465
19,COc1ccc(S(=O)c2ccccc2C(=O)O)cc1 (centres undefined),0.375
20,CN1C(=O)C(=Cc2cn(CC(=O)NCc3ccco3)c3ccccc23)C(=O)N(C)C1=O,-0.57
21,CC1CCc2c(sc(NC(=O)c3sc4ccccc4c3Cl)c2C(=O)OC(C)C)C1 (centres undefined),-0.045
22,CC(C)(C)C(=O)N(Cc1cccnc1)Cc1ccc(Cl)cc1Cl,-0.865
23,CCOc1ccc(C(=O)/C(C)=N/O)cc1,-1.18
24,O=C1/C(=C/c2ccc(Br)cc2)C=C(c2ccccc2)N1c1ccccc1Br,-0.72

row,SMILES,z-score
1,Oc1c(Br)cc(Br)cc1C=Nc1ccc(Oc2ccc(Cl)cc2)cc1,-1.07
2,Cc1ccc(Oc2cc(Oc3ccc(C)cc3)c3noc4c3c2C(=O)c2ccccc2-4)cc1,0.03
3,O=C1CSC(c2ccccc2)C(=O)N1c1ccc(Br)cc1 (centres undefined),0.345
4,COCCNC(=O)c1ccc(Cn2c(SCC(=O)NCC3CCCO3)nc3ccc(Br)cc3c2=O)cc1 (centres undefined),-0.085
5,FC(F)(F)c1cccc(N2CCN(C(=S)Nc3ccccc3)CC2)c1,-0.215
6,O=C(/C=C/c1cn(-c2ccccc2)nc1-c1ccc(F)cc1)NCc1cccnc1,2.33
7,COc1cccc(N/C(SCc2c(F)cccc2Cl)=C(/C#N)C(=O)NCc2ccccc2)c1,-0.425
8,O=C(C1CCN(S(=O)(=O)c2ccc3[nH]c4c(c3c2)CCCCC4)CC1)N1CCCC1,-0.165
9,C=C1Cn2c(nnc2-c2ccc(Br)cc2)S1,0.32
10,CC1(C)CC2(CCCN(CC#N)C2)CCS1 (centres undefined),0.425
11,O=C(OCCN1C(=O)c2ccccc2C1=O)c1ccc(Cl)cc1,0.395
12,CC(C)(C)c1ccc(S(=O)(=O)Nc2ccc3c(c2)N(S(=O)(=O)c2cccc(C(F)(F)F)c2)CC3)cc1,-0.6
13,C=CCn1c(=S)sc2c(=O)[nH]c(C)nc21,-5.7 (active)
14,O=C(COC(=O)Cc1ccsc1)Nc1ccccc1C(F)(F)F,-1.17
15,CCNC(=O)C(=O)Nc1cccc(C(F)(F)F)c1,0.01
16,CC1CCC(C(C)C)C(OCC(O)CN2CCN(c3ccccc3)CC2)C1 (centres undefined),0.045
17,CCN1C(=O)/C(=C2/Sc3ccccc3N2C2CCCCC2)SC1=S,-0.02
18,CN(C(=O)Cn1nc(Cc2ccncc2)c2ccccc2c1=O)c1ccccc1,5.11
19,COc1cc(/C=C2/N=C(c3ccc(Cl)c([N+](=O)[O-])c3)OC2=O)cc(OC)c1OC,0.85
20,CCCC(C(=O)O)N1C(=O)/C(=C/c2ccc(O)c(OCC)c2)SC1=S (centres undefined),-7.48 (active)
21,Clc1ccc(C2N=C(c3cnccn3)NN2)cc1 (centres undefined),-0.935
22,C=CCn1c(=S)sc2c(SCC(=O)N3CCc4ccccc43)ncnc21,1.31
